In all, about 370,000 compounds went through this assay and about 4,100 (1.1%) were called active. The sample as a whole holds a higher share of actives than the screen did. A number with no mark means an inactive call.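 The calls were made as follows: active = inhibition above the mean over all tested compounds plus 3 SD (cut at about 3.6% in these data); inactive = the rest.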
Experiment: DAX1 (NR0B1) inhibitors on StAR promoter, primary screen, cell-based, luminescence, SF-1 (NR5A1), full-length DAX-1 (AID 652010);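 also: 0% = DAX-1 cells with DMSO and 100% = cells lacking DAX-1 with DMSO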
Settings: HEK293T StAR-luciferase reporter, SF-1/DAX-1 repression relief; at 6.8 µM; hits give high values

SMILES	inhibition
CCN(CC(=O)Nc1c(F)cccc1F)C(=O)c1ccc(-c2ccccc2)cc1	0.8%
O=C(NCC(=O)N1CCCCCCC1)c1ccccc1Cl	-0.28%
NS(=O)(=O)c1cc(C(=O)NCCOc2ccccc2)c(Cl)cc1Cl	0.12%
COC(=O)c1sc(NC(=O)c2ccc(OC)cc2OC)nc1C	4.67% (active)
COC(=O)C[C@H]1CC[C@H]2[C@H](COc3ccc(NC(=O)C4CC4)cc3C(=O)N2C)O1	1.68%
O=C(Nc1ccc([N+](=O)[O-])cc1)OCCc1ccccn1	-0.01%
Cc1ccc(C(=O)Nc2ccc(C)c(S(=O)(=O)N(C)C)c2)s1	4.23% (active)
Cc1cc(=O)[nH]c(SCC(=O)Nc2ccc(F)cc2F)n1	0.67%
Cc1cc(OC(=O)NCCc2ccc(F)cc2)ccc1F	-0.8%
CC(C)N(Cc1nnc(-c2ccc(Cl)cc2)o1)C(=O)C1=COCCO1	-1.6%
O=C(COC(=O)/C=C/c1ccc2c(c1)OCO2)NC1CCS(=O)(=O)C1 (stereo unspecified)	0.14%
CNC(=S)N1N=C(c2ccccc2)CC1c1ccc(Br)cc1 (stereo unspecified)	-0.46%
C/C(=N/NC(=O)c1ccn(C)n1)c1ccncc1	-0.02%
COc1ccc(N2CCN(CCNS(=O)(=O)c3ccc(Cl)s3)CC2)cc1	-1.29%
CC(C)(C)C1CCC(=NNC(=O)c2ccc(Br)o2)CC1 (stereo unspecified)	2.87%
O=c1c(-c2ccccc2)coc2cc(O)ccc12	3.75% (active)
Cc1ccc(C(=O)NNC(=O)c2ccc3c(c2)OCCO3)cc1	5.23% (active)
COc1ccc(Cn2cc(COC(=O)N(C)Cc3ccccc3)nn2)cc1	-0.67%
NC(=O)c1ccsc1NC(=O)COC(=O)Cc1n[nH]c(=O)c2ccccc12	1.46%

SMILES	inhibition
CC1CCN(c2ccc(C(=O)O)cc2NS(=O)(=O)c2ccc(Br)s2)CC1	-1.22%
O=C(N/N=C/c1ccsc1)c1cc(O)cc(O)c1	-0.09%
CC(=O)C1=C(C)N(Cc2ccc(Cl)cc2)C(=S)NC1c1ccc(F)cc1 (stereo unspecified)	0.31%
O=C(COC(=O)Cc1ccccc1F)NCCc1ccccc1	1.4%
CCc1ccc(Oc2coc3cc(O)ccc3c2=O)cc1	0.76%
O=C(Nc1ncccc1O)c1ccc(C(=O)c2ccccc2)cc1	69.9% (active)
CCOC(=O)[C@]12CCCCC/C=C\1N(Cc1ccc(OC)cc1)C(=O)[C@H]2CC(=O)NCc1ccc(C)o1	0.47%
COc1ccccc1Cc1c(-c2ccc(Cl)cc2)nc2ccc(Cl)cn12	2.6%
COc1cccc(CNC(=O)[C@H]2CCCN2C(=O)[C@H]2CCCN2C(=O)c2cc(F)cc(F)c2)c1	0.51%
C=CCN1C(=O)[C@H](CC(=O)N2CCN(C(=O)OCC)CC2)[C@@]2(C(=O)OCC)CCCC=C12	-0.21%
O=C1[C@@H]2C(c3cccnc3)=NO[C@@H]2C(=O)N1c1ccc(Cl)cc1Cl	-0.39%
CCCNC(=O)C1CC(=O)N(c2ccc(OCC(=O)Nc3cccc(C)c3C)cc2)C1 (stereo unspecified)	0.23%
COC(=O)[C@]12C[C@H](CC(=O)NCc3ccccc3)C(=O)N(Cc3ccccc3)C1=C[C@H](COCc1ccccc1)O[C@@H]2C	-0.43%
C[C@H]1[C@H](c2ccccc2)Oc2cc(Br)ccc2S(=O)(=O)N1Cc1cccc(F)c1	-0.98%
O=C1NC(Nc2nc3ccccc3s2)(C(F)(F)F)C(=O)N1C1CCCCC1 (stereo unspecified)	-1.98%
CC1CCN(C(=O)c2ccc3c(=O)n4c(nc3c2)CCCCC4)CC1	-0.43%
O=C(C1CCC(=O)N(C2CC2)C1)N1CCN(c2ccc(Cl)cc2)CC1 (stereo unspecified)	-0.61%
CCSc1nnc(NC(=O)c2ccc(C)cc2)s1	5.52% (active)
Nn1c(SCC(=O)Nc2ccc(S(N)(=O)=O)cc2)nnc1-c1n[nH]c2c1CCC2	0.11%

SMILES	inhibition
Fc1cnc(N2CCOCC2)nc1NCc1ccccc1	0.22%
COC(=O)[C@H](C(C)C)N(CCc1cn(Cc2ccccc2)nn1)S(=O)(=O)c1ccc(F)cc1Br	-1.05%
COC(=O)c1cccc(Cn2ccc3ccc(-c4ccc5ccn(C(=O)C6CCCCC6)c5c4)cc32)c1	0.41%
O=C(Cn1cnc([N+](=O)[O-])n1)NCCc1ccccc1	-0.33%
CC(C)C(C)NC(=O)COc1ncnc2ccccc12 (stereo unspecified)	-0.45%
O=C(C1CCN(S(=O)(=O)c2ccccc2)CC1)N1CCN(C2CCCCC2)CC1	0.23%
Cc1ccc(-c2nc3ccccc3[nH]2)cc1N	6.54% (active)
NC1=NN(c2cccc(C(=O)O)c2)C(=O)C1	-0.57%
Cc1ccc(S(=O)(=O)NCCC(=O)Nc2cccc(S(N)(=O)=O)c2)cc1C	0.14%
c1ccc2sc(NN=C3CCCC3)nc2c1	4.11% (active)
CC1CCN(C(=O)COC(=O)c2cc(=O)[nH]c3ccccc23)CC1	9.38% (active)
Cc1ccc(NC(=O)C2(N3CCC3=O)CCCCC2)cc1	-0.08%
CN(CC(=O)NCCc1ccc(F)cc1)CC(=O)Nc1ccc(F)c(F)c1F	-0.18%
COc1cccc(Cn2cc(COC(=O)Nc3ccc(F)cc3)nn2)c1	-0.2%
O=C(Nc1ccc(Cl)c(Cl)c1)c1ccccc1NC(=O)C1CC=CCC1C(=O)O (stereo unspecified)	9.09% (active)
COc1ccc(-n2c(COc3ccc(C)cc3)nnc2SCC(=O)Nc2ccc(Oc3ccccc3)cc2)cc1	-1.51%
O=C(CCCCCN1C(=O)C2C3C=CC(C3)C2C1=O)Nc1ccccc1 (stereo unspecified)	1.39%
COc1cccc(NC(=O)COc2cccnc2[N+](=O)[O-])c1	1.83%
